SMILES strings stand for the structures. Records with an inconclusive call do not appear. Calls of active or inactive are those of the source. Rule for the calls: active = hit-call score of the fitted dose curve at least 0.9, where 1 is the maximum; inconclusive = response in the unintended direction; inactive = score below 0.9.

Chain of human Vitamin D Receptor (VDR), VDR (gene 7421) (P11473 whole entry, looked up, the tested form may be a part): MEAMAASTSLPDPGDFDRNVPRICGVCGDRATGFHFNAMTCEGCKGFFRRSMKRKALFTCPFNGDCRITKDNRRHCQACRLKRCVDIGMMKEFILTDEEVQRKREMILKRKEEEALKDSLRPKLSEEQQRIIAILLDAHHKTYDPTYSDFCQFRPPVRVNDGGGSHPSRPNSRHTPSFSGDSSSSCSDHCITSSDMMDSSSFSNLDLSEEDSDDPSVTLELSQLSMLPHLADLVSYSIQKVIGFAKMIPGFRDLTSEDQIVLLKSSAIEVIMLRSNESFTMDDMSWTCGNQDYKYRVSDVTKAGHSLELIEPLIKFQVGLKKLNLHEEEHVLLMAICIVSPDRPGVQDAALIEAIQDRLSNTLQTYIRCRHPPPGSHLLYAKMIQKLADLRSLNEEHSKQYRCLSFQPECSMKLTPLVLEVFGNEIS

This assay deals with human Vitamin D Receptor (VDR), VDR (gene 7421) (UniProt P11473). In words: ATG_VDR_TRANS: Attagene TRANS-FACTORIAL HepG2 Assay for human Vitamin D Receptor (VDR) (AID 2283022). The gist of the method:
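Fluorescence of labelled reporter cDNA fragments, resolved by capillary electrophoresis, gives mRNA induction after 24 h treatment of HepG2 cells carrying transfected Gal4-fusion reporter units. Activity is fitted in the positive direction with DMSO as baseline.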
Regarding `Nc1ccc(F)c([N+](=O)[O-])c1`, the outcome was inactive.

As for `COc1ccc(Cl)cc1C`, the compound was called inactive. The same measure for `COC(=O)C1=C(C)NC(C)=C(C(=O)OCCN(C)Cc2ccccc2)C1c1cccc([N+](=O)[O-])c1` (centres undefined): “inactive”; for `Fc1c(F)c(F)c(Br)c(F)c1F`: “inactive”. The result for `CC(C)=CCC/C(C)=C/COC=O` reads “inactive”. The same measure for `CCCC(=O)C(C)=O`: “inactive”.

In the case of `C=CC[N+](C)(C)CC=C`, the call was inactive.

For the compound `CC(=O)OCC=Cc1ccccc1`, the compound was classed as inactive. The result for `CC(=O)C=CC1=C(C)CCCC1(C)C` reads “inactive”. The same measure for `NCCCCCCN`: “inactive”; for `CCC(=O)/C=C/C1C(C)=CCCC1(C)C` (centres undefined): “inactive”; for `CCCC(=O)OCCC(C)CCC=C(C)C` (centres undefined): “inactive”. The result for `OCCN1CCNCC1` reads “inactive”; that for `C=C(C)[C@@H]1CCC2=CC(=O)C[C@@H](C)[C@]2(C)C1`, “inactive”; that for `CCCCCCCCCOC(C)=O`, “inactive”. In the case of `O=C(O)CCCCC1CCSS1` (centres undefined), the outcome was inactive.

`CC(C)(C)NC(N)=O`: the result was inactive. Take `CC1(C)CCC(C)(C)c2cc(C(=O)Nc3ccc(C(=O)O)cc3)ccc21`: the compound was classed as inactive. The result for `CNCCCC12CCC(c3ccccc31)c1ccccc12` reads “inactive”; that for `CC(C)C1CCC(O)CC1` (centres undefined), “inactive”. Regarding `CC(C)(C)c1cc(CCC(=O)NN)cc(C(C)(C)C)c1O`, the result was inactive. The same measure for `C=CC(=O)NCOCC(C)C`: “inactive”. For `COc1cc2ncnc(Nc3cccc(Cl)c3)c2cc1OC`, the compound was called inactive.

Regarding `C[C@H]1C[C@H]2[C@@H]3CCC4=CC(=O)C=C[C@]4(C)[C@@]3(F)[C@@H](O)C[C@]2(C)[C@@]1(O)C(=O)COP(=O)(O)O`, the compound was classed as inactive.

With `O=c1[nH]nnc2ccccc12`, the compound was classed as inactive. With `Cc1ccccc1C=O`, the result was inactive.

Consider `CC1=CC(=O)NS(=O)(=O)O1`, for which the result was inactive. Regarding `Cc1ccc2sc3cccc(C)c3c2c1`, the compound was classed as inactive. On to `CC(C)(C#N)c1cc(Cn2cncn2)cc(C(C)(C)C#N)c1`, for which the compound was called inactive. The same measure for `COC(C(=O)O)c1ccccc1` (centres undefined): “inactive”; for `OCCOCCOCCOCCO`: “inactive”; for `CCC(C)(O)CCC=C(C)C` (centres undefined): “inactive”.

Regarding `CO[Si](CCCn1c(=O)n(CCC[Si](OC)(OC)OC)c(=O)n(CCC[Si](OC)(OC)OC)c1=O)(OC)OC`, the call was inactive. Take `O=[N+]([O-])c1ccc(Nc2ccc(Nc3ccccc3)c(S(=O)(=O)O)c2)c([N+](=O)[O-])c1`: the compound was called inactive. Consider `O=c1cc(-c2ccccc2)oc2cc(O)cc(O)c12`, for which the call was inactive. Regarding `CC(C)=CCCC(C)CC=O` (centres undefined), the call was inactive. For the compound `C/C=C(\C)C(=O)OCc1ccccc1`, the result was inactive.

`C[C@]12CC[C@H]3[C@@H](CCC4=CC(=O)CC[C@@]43C)[C@@H]1CC[C@@H]2C(=O)CO`: the outcome was inactive. Regarding `CC(C)=CCC[C@](C)(O)[C@@H]1CC=C(C)CC1`, the compound was classed as inactive.

The record behind these values is PubChem BioAssay (EPA / NIEHS).
